Screening results (PubChem)
aGal spleen mod: inhibitors or activators of human alpha-galactosidase in spleen homogenate | P06280 | human spleen homogenate, 4MU-alpha-Gal fluorescence, 40 min | Potency, µM (series often up to 80 µM), without a hit: at the top dose activity change, negative = inhibition, usual class: inhibitors | 240,000 compounds, 0.008% hits | AID 2107;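 further: potency means the concentration at half of the fitted maximal effect; 0% = enzyme with vehicle and -100% = no enzyme basal signal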
Target sequence (P06280 32-429 limits assumed): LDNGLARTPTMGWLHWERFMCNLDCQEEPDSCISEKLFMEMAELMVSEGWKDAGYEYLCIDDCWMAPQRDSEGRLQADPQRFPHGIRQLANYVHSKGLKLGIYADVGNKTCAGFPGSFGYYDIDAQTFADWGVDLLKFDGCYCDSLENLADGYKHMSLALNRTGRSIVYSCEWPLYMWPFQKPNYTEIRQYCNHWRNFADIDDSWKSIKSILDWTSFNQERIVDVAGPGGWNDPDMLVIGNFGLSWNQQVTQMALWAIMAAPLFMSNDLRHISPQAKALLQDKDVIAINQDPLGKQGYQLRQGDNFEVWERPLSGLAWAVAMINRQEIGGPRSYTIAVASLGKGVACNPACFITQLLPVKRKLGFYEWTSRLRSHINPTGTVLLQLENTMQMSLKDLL
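Human spleen homogenate (1 ug) as enzyme source, 4-methylumbelliferyl-alpha-D-galactopyranoside 1 mM final, citrate/phosphate pH 5.0 with 0.01% Tween-20. Compounds 40 min at 37C, NaOH/glycine stop; fluorescence Ex 365/Em 440, Hill-fit AC50.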
aGlu spleen mod: lysosomal alpha-glucosidase (human) modulation; P10253; human spleen homogenate, 4-MU-alpha-glucoside fluorescence; Potency, µM (doses to about 79.9 µM), without a hit: at the top dose activity change, negative = inhibition, most hits filed as inhibitors; 240,000 compounds, 0.006% hits; AID 2112;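 further: potency means the concentration at half of the fitted maximal effect; 0% = enzyme with vehicle and -100% = no enzyme basal signal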
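Human spleen homogenate (1 ug) incubated with compounds and 1 mM 4-methylumbelliferyl-alpha-D-glucopyranoside in pH 5.0 citrate/phosphate buffer, 37 C, 40 min. Stopped at pH 10; 4-MU fluorescence (Ex 365/Em 440 nm); AC50 by Hill fit.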
GLA inh pH 4.5: inhibitors of human alpha-galactosidase A at pH 4.5; purified enzyme, 4-MU-alpha-Gal fluorescence, pH 4.5; activity change, negative = inhibition, % at 105 µM; 230,000 tested, under 10 active;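 further: 0% = full activity with enzyme and -100% = basal without enzyme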
N370S GC: inhibits or activates N370S mutant glucocerebrosidase. N370S GC spleen homogenate, 4MU-glucoside fluorescence. Potency, µM (series often up to 59.4 µM), for inactives: at the top dose activity change, negative = inhibition, actives largely listed as inhibitors. 330,000 compounds, 0.092% hits;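 further: potency means the concentration at half of the fitted maximal effect; 0% = full enzyme activity and -100% = no enzyme basal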
GAA inhib: alpha-glucosidase (human) inhibition; purified human GAA, 4-MU-alpha-glucoside fluorescence; 200,000 compounds, 0.005% hits; P10253; Potency, µM (titrated, usually from 76.9 µM), without a hit: at the highest dose activity change, negative = inhibition, usual class: inhibitors; AID 1466;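 further: potency means the concentration at half of the fitted maximal effect; plate controls were uninhibited enzyme wells for no effect and no-enzyme background for full effect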
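Human alpha-glucosidase, 4 nM, pre-mixed with test compounds before 400 uM 4-methylumbelliferyl substrate; 20 min room temperature at pH 5.0. Fluorescence read after pH 10 stop; AC50 values from Hill-equation fits.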
GAA glycogen: GAA glycogen-cleavage inhibition or activation | AID 2100 | Potency, µM (titrated, usually from 76.4 µM), without a hit: top-dose activity change, negative = inhibition, hits mostly inhibitors | 300,000 compounds, 0.38% hits | recombinant GAA, glycogen substrate, Amplex Red glucose oxidase fluorescence;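 further: potency means the concentration at half of the fitted maximal effect; 0% = full enzyme reaction and -100% = no-enzyme basal signal; the screen sought inhibitors and activators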
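Recombinant human alpha-glucosidase (4 nM final) hydrolysed bovine liver glycogen (30 ug) for 40 min at 37 C in pH 5.0 citrate/phosphate with 0.01% Tween-20. Released glucose detected by glucose oxidase/Amplex Red, Ex 573/Em 610 nm. Compounds up to 77 uM; AC50 from Hill fits.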
Active calls of the source: *; ? = inconclusive; · = no result given; [ ] = another dose, or the depositor's remark. This is a sample that favours compounds with a hit; in the whole collection about 0.41% have one here. The call rests on the fitted dose curve; in most records, active means well fitted curve in the direction sought with a large enough effect; inconclusive means small, poorly fitted or top-dose-only effect, or another doubt; inactive means no such curve, though single readings can be large; an effect the other way counts as inactive or inconclusive.

SMILES | aGal spleen mod | aGlu spleen mod | GLA inh pH 4.5 | N370S GC | GAA inhib | GAA glycogen
CCC1(c2ccc(OC)cc2)NC(=O)N(C)C1=O (stereo unspecified) | 9.5% | 1.6% | · | -9.5% | · | ·
Cc1cc(C)cc(N(CC(=O)Nc2ccc(C)cc2Cl)S(=O)(=O)c2c(C)[nH]c(=O)[nH]c2=O)c1 | · | · | · | 0.251µM* | · | 12.3%[76.3 µM]
CCC(=O)NC[C@H](Cc1ccc(OCCc2nc(-c3ccccc3)oc2C)cc1)N/C(C)=C\C(=O)c1ccc(C(F)(F)F)cc1 | -2.1% | -3.5% | · | -13.3% | · | ·
Cc1cccc(NC(=S)NNC(=O)c2nn(C)cc2Cl)c1 | 7.3% | -2.3% | 1.1 | 10.4% | -9.1% | ?
c1ccc(CNc2nc(-c3cccs3)nc3ccccc23)nc1 | -14.3% | -2.9% | -5.2 | -29.0% | 3.6% | 3.8%
OC1CCN(C(=S)Nc2ccc(Nc3ccccc3)cc2)CC1 | 2.2% | 5.2% | -1.9 | -1.4% | 8.4% | 3.98µM*
COc1cc(CN2CCN(c3cccc(C)c3C)CC2)cc(OC)c1O | -24.6% | -16.3% | 3.9 | -3.4% | -8.5% | 28.2µM*
Cc1ccc(NC(=S)NNC(=O)c2c(Cl)c(C)nn2C)cc1 | -5.4% | -3.2% | -4.7 | -4.7% | 0.3% | ?
Cc1cc(C)c2ccc3c(C)c(C)nc3c2[nH]1 | -4.9% | · | -9.6 | 7.08µM* | ? | 6.5%
C/C(CC(=O)Nc1ccc(Cl)cc1Cl)=N\NC(N)=S | -1.1% | -3.9% | 7.0 | 10.4% | -5.3% | 22.4µM*
N=c1c2c(-c3ccccc3)c(-c3ccccc3)n(Cc3ccco3)c2ncn1CCCn1ccnc1 | -3.5% | -2.0% | ? | 3.16µM* | -9.0% | -1.6%
Cc1ccccc1-c1ccc(C=Nc2c(C)n(C)n(-c3ccccc3)c2=O)o1 | 3.1% | 3.5% | -2.7 | 3.6% | -11.4% | 15.8µM*
O=c1c2nc(Br)n([C@@H]3O[C@@H]4CO[P@@](O)(=S)O[C@H]4[C@H]3O)c2nc2[nH]c(-c3ccccc3)cn12 | 5.2% | 1.3% | · | -1.6% | · | ·
Cc1cc(C(=O)NNC(=S)Nc2ccccc2)nn1C | 2.6% | -4.7% | -10.5 | -1.5% | 12.4% | 3.55µM*
COc1cc(C2OC(=O)c3c2ccc(OC)c3OC)ccc1O (stereo unspecified) | · | · | · | 0.5% | · | ·
Oc1ccc(/C=N/Nc2cc(N3CCCC3)nc(N3CCCC3)n2)cc1 | -3.3% | -10.3% | -1.5 | -16.8% | -11.3% | 24.9µM*
Cc1ccc(CNc2nc(-c3cccs3)nc3ccccc23)cc1 | -17.6% | -6.7% | -1.9 | 14.1µM* | -10.0% | -11.5%
Cc1cc(NC(=O)CN2CCN(c3ccccc3O)CC2)no1 | -19.0% | -3.0% | 1.6 | 7.1% | -1.7% | 12.6µM*
CCOc1ccc(Nc2nc(Cc3nnc(SCC(=O)NC4CCCCC4)n3C)cs2)cc1 | 6.8% | -4.7% | 11.0 | -3.0% | 0.4% | ?
CC12CCC(C(=O)NNc3ccccc3)(OC1=O)C2(C)C (stereo unspecified) | -0.3% | -4.0% | -1.0 | -14.8% | 5.3% | 28.2µM*
COC(=O)C1=C[C@@H](C(=O)OC)[C@@H]2C3=C(C(=O)[C@@]2(C)NC(=O)c2ccccc2)[C@H](C)[C@@H]2C(=O)N(c4ccccc4)C(=O)[C@@H]2[C@@H]3C1 | 3.3% | -0.8% | · | 1.1% | · | ·
O=C1NN(c2ccccc2)C(=O)/C1=C\c1cccc(OC(=O)c2cccs2)c1 | 5.3% | -10.2% | -2.5 | · | -1.1% | 20µM*
CCOC(=O)c1oc2c(O)c(O)ccc2c(=O)c1-c1nncn1-c1ccccc1 | -0.1% | -6.3% | -8.3 | -6.6% | -12.1% | 35.5µM*
CCOC(=O)N1CCN(C(=O)Nc2sc3nc4n(c(=O)c3c2C)CCC(C)CC4)CC1 (stereo unspecified) | 4.8% | -4.1% | -9.5 | 4.4% | -10.4% | 31.6µM*
CCCCc1nc2c(c3c1C[C@H](C)OC3)CN(S(=O)(=O)c1ccccc1C(=O)OC)CC2 | 4.1%[17.5 µM] | -5.0%[17.4 µM] | 12.5 | -1.5%[12.8 µM] | · | ·
SMILES | aGal spleen mod | aGlu spleen mod | GLA inh pH 4.5 | N370S GC | GAA inhib | GAA glycogen
CSCC[C@H](NC(=O)[C@H](CCCN=C(N)N)NC(=O)[C@@H]1CCCN1C(=O)[C@H](Cc1ccccc1)NC(=O)[C@H](C)NC(=O)[C@H](CC(C)C)NC(=O)[C@H](Cc1ccc(O)cc1)NC(=O)[C@H](CC(N)=O)NC(=O)[C@@H](N)CCSC)C(N)=O | 11.6% | 6.5% | · | -8.5% | · | ·
c1ccc(C2[C@H]3CN(CC4CCCCC4)[C@H](c4ccccc4)C34CC2(c2cccnc2)C4)cc1 (stereo partly specified) | 2.7% | 1.4% | 1.9 | 14.1µM* | · | -0.6%
COc1cccc(NC(=S)NNC(=O)C(C)n2nc(C)c([N+](=O)[O-])c2C)c1 (stereo unspecified) | 14.6% | 8.5% | 2.7 | 15.1% | 0.3% | 10µM*
CC1(C)Cc2c(sc3ncn(N)c(=N)c23)CO1 | -1.4% | -3.4% | 2.5 | -2.7% | 0.9% | 9.8%
CC(=O)C(Sc1nc(N(C)C)nc(N(C)C)n1)C(=O)Nc1ccccc1 (stereo unspecified) | 6.9% | -4.0% | 2.5 | 15.6% | -8.0% | 20µM*
CCC(=Nc1ccccc1OC)C1=C(O)CC(c2ccccc2)CC1=O (stereo unspecified) | -3.3% | 1.2% | -12.7 | -4.6% | 2.4% | -1.0%
CC(O)C#C[Si](C)(C)c1ccccc1 (stereo unspecified) | 4.9% | -5.0% | 1.6 | 0.2% | · | ·
Nc1ccccc1C(=O)Nc1cccc(C(=O)O)c1 | 2.0% | 9.9% | -4.2 | 6.9% | 4.7% | -6.6%
CC(=O)Oc1ccc2c(C)cc(=O)oc2c1 | ? | ? | ? | ? | ? | -0.4%
Cc1ccc(-n2nc(C)c3c2OC(N)=C(C#N)C3c2ccco2)cc1 (stereo unspecified) | 0.1% | -5.9% | -4.5 | 1.5% | 2.1% | ?
O=C(OCC1OC(OC(=O)c2cc(O)c(O)c(OC(=O)c3cc(O)c(O)c(O)c3)c2)[C@@H](OC(=O)c2cc(O)c(O)c(OC(=O)c3cc(O)c(O)c(O)c3)c2)C(OC(=O)c2cc(O)c(O)c(OC(=O)c3cc(O)c(O)c(O)c3)c2)C1OC(=O)c1cc(O)c(O)c(OC(=O)c2cc(O)c(O)c(O)c2)c1)c1cc(O)c(O)c(OC(=O)c2cc(O)c(O)c(O)c2)c1 (stereo partly specified) | -4.1% | ? | ? | ? | · | ·
Cc1cc(C)cc(Nc2nc3c(S(=O)(=O)c4cccc(Cl)c4)nnn3c3ccsc23)c1 | · | · | · | · | · | 39.8µM*
Nc1cc(Br)c(N)c(Br)c1 | -6.5% | -3.5% | 6.1 | -8.8% | 3.8% | 31.6µM*
